Screening data deposited in PubChem by National Center for Advancing Translational Sciences (NCATS).
In the library only some 11% were active in any assay of this set; here they are far more common.
G9a block = G9a (human) methyltransferase inhibition; Q96KQ7; G9a H3K9 monomethylation, AlphaScreen, 2 h; Potency, µM (top dose mostly 102 µM), for the others: at the highest dose activity, negative = inhibition, actives largely listed as inhibitors; 350,000 tested, 8.8% active; AID 504332; note: potency is the fitted concentration of half-maximal effect; % is set by controls: 0 for no effect and ±100 for the full control effect; nearly all actives have a fitted effect of over 75% in size
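Enzyme 20 nM + cpd, 15 min RT; add b-H3K9 pep 500 nM / SAM 20 uM; 2 h RT; anti-H3K9me1 Ab 0.5 ug/mL + SA donor / anti-rabbit acceptor beads 20 ug/mL each, 10 min; AlphaScreen read.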
L3MBTL1 inh = blocks human L3MBTL1. Q9Y468. AlphaScreen L3MBTL1–H3K9me1 peptide binding. Potency, µM (series often up to 57.1 µM), for inactives: at the top dose activity, negative = inhibition, usual class: inhibitors. 230,000 tested, 0.66% active. AID 485360; note: potency is the fitted concentration of half-maximal effect; % is set by controls: 0 for no effect and ±100 for the full control effect; nearly all actives have a fitted effect of over 60% in size
Target sequence (Q9Y468 whole entry, looked up): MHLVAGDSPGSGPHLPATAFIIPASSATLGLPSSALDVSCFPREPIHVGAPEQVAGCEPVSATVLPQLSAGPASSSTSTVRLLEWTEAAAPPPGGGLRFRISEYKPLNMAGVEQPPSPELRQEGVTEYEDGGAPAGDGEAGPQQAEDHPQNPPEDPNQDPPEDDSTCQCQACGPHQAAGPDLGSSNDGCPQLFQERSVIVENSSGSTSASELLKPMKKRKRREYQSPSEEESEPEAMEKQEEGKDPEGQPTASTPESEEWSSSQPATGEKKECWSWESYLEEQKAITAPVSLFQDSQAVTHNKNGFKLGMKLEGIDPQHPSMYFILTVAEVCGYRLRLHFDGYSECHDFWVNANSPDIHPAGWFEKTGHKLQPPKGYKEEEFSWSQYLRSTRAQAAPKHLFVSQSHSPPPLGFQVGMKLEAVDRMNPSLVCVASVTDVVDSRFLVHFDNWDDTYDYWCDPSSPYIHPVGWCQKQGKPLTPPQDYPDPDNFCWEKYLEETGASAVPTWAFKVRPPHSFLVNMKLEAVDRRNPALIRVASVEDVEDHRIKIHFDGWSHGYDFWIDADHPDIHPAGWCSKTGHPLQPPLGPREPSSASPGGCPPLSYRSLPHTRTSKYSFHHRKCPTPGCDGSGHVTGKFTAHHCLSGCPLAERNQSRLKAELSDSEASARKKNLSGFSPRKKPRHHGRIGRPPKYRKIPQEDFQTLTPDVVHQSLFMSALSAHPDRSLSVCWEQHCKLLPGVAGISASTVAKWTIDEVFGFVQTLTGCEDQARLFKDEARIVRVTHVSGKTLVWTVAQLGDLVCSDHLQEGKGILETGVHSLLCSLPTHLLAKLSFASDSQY
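L3MBTL1 (50 nM) pre-complexed 30 min with biotinylated H3(1-15)K9me1 peptide (75 nM), then compounds added for 30 min at room temperature; AlphaScreen streptavidin donor/nickel chelate acceptor beads (10 ug/mL final) read after 30 min dark incubation.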
JMJD2A Tudor = blocks the human JMJD2A Tudor domain; AlphaScreen JMJD2A-Tudor / H3K4me3 peptide binding; Potency, µM (titrated, usually from 114 µM), for inactives: top-dose activity change, negative = inhibition, hits mostly inhibitors; 390,000 tested, 4.4% active; AID 504339; note: potency is the fitted concentration of half-maximal effect; % is set by controls: 0 for no effect and ±100 for the full control effect; nearly all actives have a fitted effect of over 50% in size
BAZ2B block = BAZ2B (human) inhibition | Q9UIF8 | AID 504333 | Potency, µM (titrated, usually from 114 µM), inactives show at the top dose activity change, negative = inhibition, most hits filed as inhibitors | AlphaScreen BAZ2B-H3K14Ac peptide displacement | 360,000 tested, 4.4% active; note: potency is the fitted concentration of half-maximal effect; % is set by controls: 0 for no effect and ±100 for the full control effect; nearly all actives have a fitted effect of over 60% in size
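Compounds, titrated to a top concentration of 110 uM, were incubated 30 min at room temperature with preformed BAZ2B/acetyl-K14 H3 peptide complex (50 nM each). Proximity signal was measured by AlphaScreen after 20 min with beads.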
PI5P4Ka inh = inhibitors of human PI5P4K alpha | P48426 | PI5P4Kalpha enzyme, ADP-Glo luminescence, 60 min; active compounds read low | max response, % | 330,000 tested, 1.2% active | AID 652105; active = max response of -50% or lower; inconclusive = between -30% and -50%; inactive = -30% or higher; note: value at the top dose of about 77 µM; % is set by controls: 0 for no effect and ±100 for the full control effect
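Controls without substrate or without enzyme flank wells where PI5P4Kalpha converts substrate using 5 microM ATP (final). Incubation lasts 60 minutes at room temperature; ADP formed is read by ADP-Glo luminescence.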
HP1b binding inh = HP1-beta chromodomain-methylated histone interaction inhibition; Potency, µM (top dose mostly 114 µM), for the others: top-dose activity change, negative = inhibition, actives largely listed as inhibitors; AID 540317; AlphaScreen HP1-beta / biotin-H3K9me3 peptide binding; 390,000 tested, 0.56% active; note: potency is the fitted concentration of half-maximal effect; nearly all actives have a fitted effect of over 70% in size
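AlphaScreen: HP1-beta (50 nM) preformed 30 min with biotin-H3(1-18)K9me3 peptide (50 nM) in PBS pH 7.4, 0.01% Tween-20. Compound added for 30 min at RT, then streptavidin donor/nickel chelate acceptor beads (10 ug/mL) for 30 min.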
ADP-Glo counter = interferes with ADP-Glo detection without enzyme present | Potency, µM (doses to about 76.9 µM), for the others: at the highest dose activity change, negative = inhibition, usual class: inhibitors | ADP-Glo detection counter-screen, luciferase luminescence, no enzyme | 1,100 tested, under 10 active | shares compounds with PI5P4Ka inh | AID 743285
Active calls of the source: *; ? = inconclusive; / = no result shown; [ ] = dose if it differs, or a comment. Unless noted, calls come from the whole dose curve; as a rule, active = well fitted curve in the direction sought with a large enough effect; inconclusive = small, poorly fitted or top-dose-only effect, or another doubt; inactive = no such curve, though single readings can be large; an effect the other way counts as inactive or inconclusive.

SMILES	G9a block	L3MBTL1 inh	JMJD2A Tudor	BAZ2B block	PI5P4Ka inh	HP1b binding inh	ADP-Glo counter
Cc1ccc(-c2onc3ccc(C(=O)O)cc23)cc1	39.8µM*	/	-20.5%	-19.7%	-52.3*	28.3%	0.7%
CCCCc1nnc(NC(=O)CC(=O)Nc2ccccc2C(=O)O)s1	-42.0%	/	-19.9%	6.8%	-61.3*	7.7%	-8.7%
CCN(C(=O)Cn1c(=O)n(Cc2ccccc2)c(=O)c2c1c1cc(OC)ccc1n2C)c1ccccc1	?	/	-5.9%	-10.2%	/	16.8%	/
CCS(=O)(=O)c1ccc2oc(Nc3ccc(C(C)C)cc3)nc2c1	1.78µM*	/	?	-35.3%	-50.4*	15.8µM*	-5.6%
NC(Cc1ccc(C(F)(F)F)cc1)c1csc(NC(=O)Nc2ccccc2Oc2ccccc2)n1 (centres undefined)	/	/	/	/	-50.3*	/	-1.2%
COc1ccc(NC2=C3CC(C)CC=C3N(c3ccc(OC)cc3)C2=O)cc1 (centres undefined)	?	/	-17.4%	-19.5%	2.3	30.7%	/
O=C(c1ccc2c(c1)[nH]c(=S)n1c3ccccc3nc21)N1CCN(c2cccc(Cl)c2)CC1	?	-5.6%	-5.1%	-12.8%	-2.1	29.3%	/
CC(C)Cc1nnc(NC(=O)CC(=O)Nc2ccccc2C(=O)O)s1	?	/	1.0%	-31.5%	-56.9*	30.4%	0.3%
CC(CNC(=O)Cn1c(-c2cccs2)cc2ccccc21)c1ccccc1 (centres undefined)	-2.2%[59 µM]	/	-1.3%	1.1%	/	51.4%	/
O=C(CSc1nnc(-c2ccc(OC(F)F)cc2)o1)NC(=O)NCc1ccco1	?	?	?	50.1µM*	-54.1*	10.2%	-3.1%
CCn1c(=S)[nH]c2scc(-c3cccs3)c2c1=O	35.5µM*	2.9%	-33.1%	-21.2%	-53.4*	27.2%	3.5%
O=C(NCc1ccc(F)cc1)c1ccc(CSc2nc3ccncc3n2Cc2ccc(F)cc2)cc1	-48.4%[59 µM]	/	-1.1%	-0.8%	/	54.9%	/
O=C(Cc1ccc(S(=O)(=O)N2CCOCC2)s1)NC1CCCCC1	12.6µM*	-21.6%	?	50.1µM*	-50.9*	-25.7%	-8.6%
OC(COCC1COc2ccccc2O1)CN1CCc2ccccc2C1 (centres undefined)	-14.9%[59 µM]	6.9%	-1.9%	0.9%	-9.8	27.9%	/
CC(C)=CCC/C(C)=C/CNC(=O)CC1C[C@H](C(=O)N2CCOCC2)[C@@]2(C)c3[nH]c4ccccc4c3CCN2C1=O (some centres undefined)	/	8.0%	?	/	17.1	1.4%	/
COc1ccc(-c2cccc(C3C4C=CCCC4(C)C(=O)N3Cc3ccccc3)c2)cc1 (centres undefined)	/	/	-22.8%	/	/	10.4%	/
NS(=O)(=O)c1cccc(NC(=O)CSc2nnnn2-c2ccccc2)c1	16.5%[12.7 µM]	/	-9.4%	-6.7%	-89.1*	16.7%	-5.6%
O=C(Nc1ccc2c(c1)OCCO2)c1ccccc1F	25.5%[59 µM]	2.9%	-26.7%[11.4 µM]	10.1%	-52.1*	-3.3%	-24.1%
O=C(CSc1ccccc1)Nc1nnc(COc2ccc(Cl)cc2)s1	1.41µM*	3.5%	56.2µM*	50.1µM*	-53.5*	?	-7.4%
O=C(CSc1cccc[n+]1[O-])Nc1cc([N+](=O)[O-])ccc1Cl	-10.0%	11.3%	-16.5%	14.8%	3.3	22.2%	/
Cc1noc(C)c1C(=O)N1CCC[C@@]2(CCN(c3ccccn3)C2)C1	-2.7%[12.7 µM]	/	/	/	/	/	/
Cc1cccc(N2CCN(C(=O)Cn3nc(C)c4sc5ccccc5c4c3=O)CC2)c1C	?	/	-25.5%	-13.8%	/	47.2%	/
O=C1Nc2ccc(S(=O)(=O)NCc3ccccn3)c3cccc1c23	14.4%	/	?	-23.2%	-59.7*	?	-8.0%
CC(=O)Nc1c(O)nc(SCC(=O)Nc2nnc(CC(C)C)s2)[nH]c1=O	?	0.2%	-12.5%	9.0%	-0.8	23.5%	/
O=S(=O)(Nc1nccs1)c1cc(Cl)ccc1Cl	8.7%[12.7 µM]	/	-12.0%	-36.1%	-51.4*	27.5%	-1.1%
COc1ccc(OC)c(S(=O)(=O)NCCc2sc(C)nc2C)c1	10.7%[59 µM]	/	-10.3%	3.4%	/	10.7%[57 µM]	/
